{"source": "the supplement of paper PMC8728848", "assay_in_all_cases": "glycan array binding signal (z-score within array); higher = stronger binding", "conditions_in_all_cases": "glycan notation: IUPAC condensed, linker removed", "key": {"[1]": {"target": "Gal(b1-4)GlcNAc6P", "procedure,_shortened": "(§1)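 The binding signal is a Z-score computed within each array. Data were drawn from 3228 arrays in the Consortium for Functional Glycomics database, restricted to those with a known protein sequence. Scores were averaged over arrays of the same protein sequence at different concentrations or buffers, and over linkers, and negative values can be taken as non-binding.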"}, "[2]": {"target": "Gal3S(b1-3)GalNAc", "procedure,_shortened": "as §1"}, "[3]": {"target": "Gal6S(b1-4)Glc", "procedure,_shortened": "as §1"}, "[4]": {"target": "GalNAc(b1-4)GlcNAc(b1-2)Man", "procedure,_shortened": "as §1"}, "[5]": {"target": "Glc(b1-6)Glc", "procedure,_shortened": "as §1"}, "[6]": {"target": "GlcNAc(a1-4)Gal(b1-4)GlcNAc", "procedure,_shortened": "as §1"}, "[7]": {"target": "GlcNAc(b1-3)Man", "procedure,_shortened": "as §1"}, "[8]": {"target": "Kdn(a2-3)Gal(b1-4)Glc", "procedure,_shortened": "as §1"}, "[9]": {"target": "Kdn(a2-3)Gal(b1-4)GlcNAc", "procedure,_shortened": "as §1"}, "[10]": {"target": "Man(a1-2)Man(a1-3)[Man(a1-2)Man(a1-6)]Man", "procedure,_shortened": "as §1"}, "[11]": {"target": "Man(a1-3)[Man(a1-6)]Man", "procedure,_shortened": "as §1"}, "[12]": {"target": "Man(a1-3)[Man(a1-6)]Man(a1-6)[Man(a1-2)Man(a1-3)]Man(b1-4)GlcNAc(b1-4)GlcNAc", "procedure,_shortened": "as §1"}, "[13]": {"target": "MurNAc(b1-4)GlcNAc", "procedure,_shortened": "as §1"}, "[14]": {"target": "Neu5Ac(a2-3)Gal", "procedure,_shortened": "as §1"}, "[15]": {"target": "Neu5Ac(a2-3)Gal(b1-3)GalNAc(b1-3)Gal(a1-4)Gal(b1-4)Glc", "procedure,_shortened": "as §1"}, "[16]": {"target": "Neu5Ac(a2-3)Gal(b1-3)GlcNAc(b1-2)Man(a1-3)[GlcNAc(b1-4)][Neu5Ac(a2-3)Gal(b1-3)GlcNAc(b1-2)Man(a1-6)]Man(b1-4)GlcNAc(b1-4)GlcNAc", "procedure,_shortened": "as §1"}, "[17]": {"target": "Neu5Ac(a2-3)Gal(b1-4)GlcNAc(b1-3)Gal", "procedure,_shortened": "as §1"}, "[18]": {"target": "Neu5Ac(a2-3)Gal(b1-4)GlcNAc(b1-3)Gal(b1-4)GlcNAc(b1-3)Gal(b1-4)GlcNAc(b1-2)Man(a1-3)[Neu5Ac(a2-3)Gal(b1-4)GlcNAc(b1-3)Gal(b1-4)GlcNAc(b1-3)Gal(b1-4)GlcNAc(b1-2)Man(a1-6)]GalNAc", "procedure,_shortened": "as §1"}, "[19]": {"target": "Neu5Ac(a2-3)Gal(b1-4)[Fuc(a1-3)]GlcNAc(b1-3)GalNAc", "procedure,_shortened": "as §1"}, "[20]": {"target": "Neu5Ac(a2-3)[GalNAc(b1-4)]Gal(b1-4)Glc", "procedure,_shortened": "as §1"}, "[21]": {"target": "Neu5Ac(a2-6)Gal(b1-4)GlcNAc(b1-2)Man(a1-3)[Neu5Ac(a2-6)Gal(b1-4)GlcNAc(b1-2)Man(a1-6)]Man(b1-4)GlcNAc(b1-4)GlcNAc", "procedure,_shortened": "as §1"}, "[22]": {"target": "Neu5Ac(a2-6)Gal(b1-4)GlcNAc(b1-3)Gal(b1-4)GlcNAc(b1-3)[Neu5Ac(a2-6)Gal(b1-4)GlcNAc(b1-3)Gal(b1-4)GlcNAc(b1-6)]GalNAc", "procedure,_shortened": "as §1"}, "[23]": {"target": "Neu5Ac(a2-6)Gal(b1-4)GlcNAc(b1-3)[Neu5Ac(a2-6)Gal(b1-4)GlcNAc(b1-6)]GalNAc", "procedure,_shortened": "as §1"}, "[24]": {"target": "Neu5Ac(a2-6)GalNAc(b1-4)GlcNAc6S", "procedure,_shortened": "as §1"}, "[25]": {"target": "Neu5Ac(a2-6)GlcNAc(b1-4)GlcNAc(b1-4)GlcNAc", "procedure,_shortened": "as §1"}, "[26]": {"target": "Neu5Ac(a2-8)Neu5Ac(a2-3)Gal(b1-4)Glc", "procedure,_shortened": "as §1"}, "[27]": {"target": "Neu5Ac(a2-8)Neu5Ac(a2-3)Gal(b1-4)GlcNAc", "procedure,_shortened": "as §1"}, "[28]": {"target": "Neu5Ac(a2-8)Neu5Ac(a2-8)Neu5Ac(a2-3)Gal(b1-4)Glc", "procedure,_shortened": "as §1"}, "[29]": {"target": "Neu5Gc(a2-3)Gal(b1-4)GlcNAc", "procedure,_shortened": "as §1"}}, "note": "Many of the other results were omitted from the sample, so the strongest signals are more common in it than they were."}
{"binder": "CPA (Cicer arietinum) (protein) MAFSYLNLVLVTLTTLFFLQTTKVKSQKSVSFHITNFTISRPSITLQGTAEFLPNVLLLNDIEHPVFVVGRALYSKPITLWNNKTGKVASFVTSFTFDVQDLKKTVPGHGLVFFLAPSGSEIPFSSDGGNLGVVDGKNAFNRFVGVEFDNFVNSWDPKYSHVGINVNSLISTKTVKWNRVSGELVKVSIVYDSVSTTLTVIVTYKNGQISILSQLVDLKAVLPDTVNIGFSASTTLVSPRQLHNIHSWSFTSTFET", "values": [{"measurement": "glycan array binding signal (z-score)", "setting": "[1]", "value": 5.14}, {"measurement": "glycan array binding signal (z-score)", "setting": "[2]", "value": -0.183}, {"measurement": "glycan array binding signal (z-score)", "setting": "[3]", "value": 0.138}, {"measurement": "glycan array binding signal (z-score)", "setting": "[4]", "value": 1.55}, {"measurement": "glycan array binding signal (z-score)", "setting": "[5]", "value": -0.614}, {"measurement": "glycan array binding signal (z-score)", "setting": "[6]", "value": 2.25}, {"measurement": "glycan array binding signal (z-score)", "setting": "[7]", "value": -0.558}, {"measurement": "glycan array binding signal (z-score)", "setting": "[8]", "value": -0.762}, {"measurement": "glycan array binding signal (z-score)", "setting": "[9]", "value": -0.585}, {"measurement": "glycan array binding signal (z-score)", "setting": "[10]", "value": -0.461}, {"measurement": "glycan array binding signal (z-score)", "setting": "[11]", "value": -0.635}, {"measurement": "glycan array binding signal (z-score)", "setting": "[12]", "value": 4.19}, {"measurement": "glycan array binding signal (z-score)", "setting": "[13]", "value": 0.406}, {"measurement": "glycan array binding signal (z-score)", "setting": "[14]", "value": -0.529}, {"measurement": "glycan array binding signal (z-score)", "setting": "[15]", "value": -0.601}, {"measurement": "glycan array binding signal (z-score)", "setting": "[16]", "value": -0.065}, {"measurement": "glycan array binding signal (z-score)", "setting": "[17]", "value": -0.66}, {"measurement": "glycan array binding signal (z-score)", "setting": "[18]", "value": 6.81}, {"measurement": "glycan array binding signal (z-score)", "setting": "[19]", "value": -0.322}, {"measurement": "glycan array binding signal (z-score)", "setting": "[20]", "value": -0.34}, {"measurement": "glycan array binding signal (z-score)", "setting": "[21]", "value": -0.503}, {"measurement": "glycan array binding signal (z-score)", "setting": "[22]", "value": 3.34}, {"measurement": "glycan array binding signal (z-score)", "setting": "[23]", "value": -0.588}, {"measurement": "glycan array binding signal (z-score)", "setting": "[24]", "value": -0.452}, {"measurement": "glycan array binding signal (z-score)", "setting": "[25]", "value": 2.61}, {"measurement": "glycan array binding signal (z-score)", "setting": "[26]", "value": -0.501}, {"measurement": "glycan array binding signal (z-score)", "setting": "[27]", "value": -0.647}, {"measurement": "glycan array binding signal (z-score)", "setting": "[28]", "value": -0.579}, {"measurement": "glycan array binding signal (z-score)", "setting": "[29]", "value": -0.402}]}
